Data as given in PubChem BioAssay AID1159580 (chemical genetic matrix, 2015).
Hit rate of the full screen: of about 5,500 compounds, about 2,000 (36%) were called active. Roughly 18% stayed inconclusive and do not appear here. Cut-off read from the data, not from the text of the source: active = normalized growth mostly below about 0.91 (no sharp cut-off); inconclusive = no clear call, values can overlap the other calls; inactive = mostly above about 0.92. The list shows a part of the results.

Assay: chemical genetic growth profiling, strain panel (AID 1159580);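 note: tested at 20 µM; growth read once vehicle control cultures reached saturation at 30 °C; 1 = growth at the plate median or of vehicle wells; lower values mean less growth of the strain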
Settings: S. cerevisiae deletion strains, growth OD

Measured: normalized growth

O=C(O)CS
inactive: locus YHR030C, strain SLT2, hits give low values 1.05 | locus YHR079C, strain IRE1, hits give low values 1.02 | locus YJL095W, strain BCK1, hits give low values 1.04 | locus YJR066W, strain TOR1, hits give low values 0.941 | locus YLR113W, strain HOG1, hits give low values 1.07 | locus YNL183C, strain NPR1, hits give low values 1.02 | locus YOR231W, strain MKK1, hits give low values 1.08 | locus YPL256C, strain CLN2, hits give low values 1.05
